# Biological target: Tyrosine-protein kinase JAK1 (Homo sapiens) (UniProt P23458);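 note: each value is a mean inhibition of JAK1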
# Conditions: at 1 µM
# Tyrosine-protein kinase JAK1 (Homo sapiens), sequence (P23458 whole entry): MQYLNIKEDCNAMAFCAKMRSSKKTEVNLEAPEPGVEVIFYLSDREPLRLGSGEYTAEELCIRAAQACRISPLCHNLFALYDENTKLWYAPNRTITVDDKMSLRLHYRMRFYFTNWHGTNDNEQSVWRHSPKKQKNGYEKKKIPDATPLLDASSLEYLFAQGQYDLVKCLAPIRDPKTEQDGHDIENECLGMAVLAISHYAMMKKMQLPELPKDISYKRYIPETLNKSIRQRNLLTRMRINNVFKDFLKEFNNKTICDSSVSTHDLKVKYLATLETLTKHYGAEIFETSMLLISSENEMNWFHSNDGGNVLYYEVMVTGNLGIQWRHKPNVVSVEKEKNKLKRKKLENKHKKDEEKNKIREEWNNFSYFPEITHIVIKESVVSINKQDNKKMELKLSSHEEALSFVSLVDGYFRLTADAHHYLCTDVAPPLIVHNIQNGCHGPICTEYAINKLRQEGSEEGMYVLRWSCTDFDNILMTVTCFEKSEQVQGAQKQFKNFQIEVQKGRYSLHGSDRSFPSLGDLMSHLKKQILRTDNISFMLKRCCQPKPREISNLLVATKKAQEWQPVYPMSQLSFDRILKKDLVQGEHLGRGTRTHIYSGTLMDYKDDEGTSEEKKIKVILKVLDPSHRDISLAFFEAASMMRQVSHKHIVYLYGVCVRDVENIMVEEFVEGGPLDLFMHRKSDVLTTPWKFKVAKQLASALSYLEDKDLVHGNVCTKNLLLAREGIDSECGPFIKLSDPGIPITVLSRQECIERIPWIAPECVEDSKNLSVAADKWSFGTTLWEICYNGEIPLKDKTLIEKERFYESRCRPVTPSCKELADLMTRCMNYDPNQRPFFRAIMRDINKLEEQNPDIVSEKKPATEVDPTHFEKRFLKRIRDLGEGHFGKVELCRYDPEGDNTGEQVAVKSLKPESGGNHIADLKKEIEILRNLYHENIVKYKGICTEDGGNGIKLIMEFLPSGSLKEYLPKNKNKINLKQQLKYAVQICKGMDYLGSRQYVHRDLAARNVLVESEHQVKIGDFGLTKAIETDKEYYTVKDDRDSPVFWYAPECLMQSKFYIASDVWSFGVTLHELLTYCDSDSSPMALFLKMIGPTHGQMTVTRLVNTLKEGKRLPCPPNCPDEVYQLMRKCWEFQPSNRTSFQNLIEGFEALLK
row,Structure (SMILES),inhibition [%]
1,COc1ccc(COc2ccc(Cc3cnc(N)nc3N)cc2OC)cc1,-0.05
2,[O-][S+]1CCN(Cc2ccc(-c3ccc4ncnc(Nc5ccc(OCc6ccccc6)c(F)c5)c4c3)o2)CC1,0.63
3,CC(C)=Cc1cccc2c1/C(=N/Nc1ccc(S(N)(=O)=O)cc1)C(=O)N2,17.6
4,COc1cc(C)c(NC(=O)CN(C)C)cc1Nc1nc(Nc2cccc(F)c2C(N)=O)c2cc[nH]c2n1,-4.44
5,COC(=O)Nc1nc2cc(Oc3ccc(NC(=O)Nc4cccc(C(=O)O)c4)cc3)ccc2[nH]1,2.01
6,CS(=O)(=O)Nc1ccc(N/C=C2\C(=O)Nc3ccccc32)cc1,5.33
7,CC(=O)Nc1cccc(C#Cc2cncnc2Nc2ccc(OCc3cccc(F)c3)c(Cl)c2)n1,14.8
8,CN(C)c1cc2c(Nc3ccc4nc(Cc5ccccc5)[nH]c4c3)ncnc2cn1,8.16
9,COc1ccc(-c2ccncc2)cc1C(N)=O,3.27
10,O=C(Nc1n[nH]c2nc(-c3ccco3)c(Br)cc12)C1CC1,-1.14
11,CS(=O)(=O)CCNCc1ccc(-c2ccc3ncnc(Nc4ccc(OCc5cccc(F)c5)c(C(F)(F)F)c4)c3c2)o1,13.3
12,CCn1c(-c2nonc2N)nc2c(C#CC(C)(C)O)nc(CN3CCCC3)cc21,3.25
13,CCn1c(-c2nonc2N)nc2c(N3CCCC3)nccc21,-2.79
14,CCc1cccc(NC(=O)Nc2ccc(Oc3ccc4nc(NC(=O)OC)[nH]c4c3)cc2)c1,1.27
15,O=C1Nc2ccc(C(=O)c3ccco3)cc2C1=Cc1cc(Cl)c(O)c(Cl)c1,7.05
16,CS(=O)(=O)CCNCc1nc(-c2ccc3ncnc(Nc4ccc(F)c(Cl)c4)c3c2)cs1,4.25
17,Fc1cccc(COc2ccc(Nc3ncnc4cc(-c5ccc[nH]5)sc34)cc2Cl)c1,13.6

# Biological target: Tyrosine-protein kinase JAK2 (Homo sapiens) (UniProt O60674);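 note: mean percent inhibition of JAK2 activity, from the GSK PKIS kinase panel screen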
# Conditions: at 0.1 µM
# Tyrosine-protein kinase JAK2 (Homo sapiens), sequence (O60674 whole entry): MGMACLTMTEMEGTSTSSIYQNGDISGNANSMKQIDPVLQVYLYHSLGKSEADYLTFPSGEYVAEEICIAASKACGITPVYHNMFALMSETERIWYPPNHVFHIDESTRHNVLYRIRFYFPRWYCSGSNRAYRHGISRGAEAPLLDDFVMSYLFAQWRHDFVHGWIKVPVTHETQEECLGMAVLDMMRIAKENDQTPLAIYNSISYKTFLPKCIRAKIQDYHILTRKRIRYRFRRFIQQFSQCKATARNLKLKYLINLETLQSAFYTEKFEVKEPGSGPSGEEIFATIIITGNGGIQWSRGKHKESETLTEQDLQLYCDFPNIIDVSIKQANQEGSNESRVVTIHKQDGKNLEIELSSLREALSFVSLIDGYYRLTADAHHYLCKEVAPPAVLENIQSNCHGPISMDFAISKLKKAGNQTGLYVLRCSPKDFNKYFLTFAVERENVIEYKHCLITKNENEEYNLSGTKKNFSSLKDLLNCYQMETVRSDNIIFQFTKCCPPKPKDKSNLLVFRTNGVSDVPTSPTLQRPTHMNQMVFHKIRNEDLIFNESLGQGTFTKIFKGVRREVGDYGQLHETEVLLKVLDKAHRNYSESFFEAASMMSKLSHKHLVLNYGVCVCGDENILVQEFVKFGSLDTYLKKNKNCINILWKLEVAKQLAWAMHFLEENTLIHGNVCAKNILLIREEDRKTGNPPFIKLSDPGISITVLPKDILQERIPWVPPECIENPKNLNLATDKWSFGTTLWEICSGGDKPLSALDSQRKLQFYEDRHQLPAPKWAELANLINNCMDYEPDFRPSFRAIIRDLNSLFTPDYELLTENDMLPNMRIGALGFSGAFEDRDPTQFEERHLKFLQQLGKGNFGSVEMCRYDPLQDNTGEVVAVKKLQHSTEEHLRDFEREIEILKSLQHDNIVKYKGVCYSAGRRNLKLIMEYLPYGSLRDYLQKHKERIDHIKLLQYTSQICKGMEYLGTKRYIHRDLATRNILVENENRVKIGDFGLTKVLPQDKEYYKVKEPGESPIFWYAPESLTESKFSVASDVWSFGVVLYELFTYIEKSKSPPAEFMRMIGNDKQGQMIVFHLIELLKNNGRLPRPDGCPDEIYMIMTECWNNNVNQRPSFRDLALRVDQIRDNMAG
row,Structure (SMILES),inhibition [%]
1,N#Cc1c(NC(=O)c2cccc3ccccc23)sc2c1CCCC2,1.62
2,CCn1c(-c2nonc2N)nc2cncc(C(=O)N3CCNCC3)c21,4.03
3,NS(=O)(=O)c1cccc(-c2ccc3c(NC(=O)C4CC4)n[nH]c3c2)c1,-0.14
4,CC1=C(C(=O)Nc2ccc3[nH]ncc3c2)C(c2ccc3ccccc3c2)CC(=O)N1 (stereo unspecified),2.05
5,Cc1nnc(-c2ccc(C)c(-c3ccc(C(=O)Nc4cccc(C#N)c4)cc3)c2)o1,-0.14
6,Cc1nn(C)c2cc(N(C)c3ccnc(Nc4cccc(S(N)(=O)=O)c4)n3)ccc12,7.43
7,CS(=O)(=O)CCN(CC#N)Cc1ccc(-c2ccc3ncnc(Nc4ccc(OCc5cccc(F)c5)c(Cl)c4)c3c2)o1,1.36
8,NC(=O)c1cccc(Nc2nccc(Nc3cccc4[nH]ncc34)n2)c1,6.75
9,COc1cc2ncn(-c3cc(OCc4ccccc4Cl)c(C(N)=O)s3)c2cc1OC,0.18
10,Cc1cccc(-c2n[nH]cc2-c2ccc3ncccc3n2)n1,-0.23
11,CCn1c(-c2nonc2N)nc2ccncc21,0.33
12,COc1cc2ncn(-c3cc(OCc4ccccc4C(F)(F)F)c(C(N)=O)s3)c2cc1OC,1.67
13,NCc1ccc(-c2nc(-c3ccc(Cl)c(O)c3)c(-c3ccncc3)[nH]2)cc1,0.65
14,CCN1CCC(CC(=O)Nc2n[nH]c3nc(-c4cccs4)c(Br)cc23)CC1,-1.09
15,Nc1nc(-c2ccc3c(c2)C(=Cc2cc(Br)c(O)c(Br)c2)C(=O)N3)cs1,-0.72
16,COc1ccc(-c2nn3ncccc3c2-c2ccnc(Nc3ccc(Cl)c(C(F)(F)F)c3)n2)cc1,-0.46
17,COc1ccc(COc2ccc(Cc3cnc(N)nc3N)cc2OC)cc1,1.99

row,Structure (SMILES),inhibition [%]
1,[O-][S+]1CCN(Cc2ccc(-c3ccc4ncnc(Nc5ccc(OCc6ccccc6)c(F)c5)c4c3)o2)CC1,0.4
2,CC(C)=Cc1cccc2c1/C(=N/Nc1ccc(S(N)(=O)=O)cc1)C(=O)N2,2.18
3,Nc1ncnc2occ(-c3ccc(NC(=O)Nc4cc(C(F)(F)F)cc(C(F)(F)F)c4)cc3)c12,0.74
4,COc1cc(C)c(NC(=O)CN(C)C)cc1Nc1nc(Nc2cccc(F)c2C(N)=O)c2cc[nH]c2n1,0.46
5,COC(=O)Nc1nc2cc(Oc3ccc(NC(=O)Nc4cccc(C(=O)O)c4)cc3)ccc2[nH]1,-0.28
6,CS(=O)(=O)Nc1ccc(N/C=C2\C(=O)Nc3ccccc32)cc1,-0.93
7,CC(=O)Nc1cccc(C#Cc2cncnc2Nc2ccc(OCc3cccc(F)c3)c(Cl)c2)n1,-1.97
8,CN(C)c1cc2c(Nc3ccc4nc(Cc5ccccc5)[nH]c4c3)ncnc2cn1,2.34
9,COc1ccc(-c2ccncc2)cc1C(N)=O,2.44
10,O=C(Nc1n[nH]c2nc(-c3ccco3)c(Br)cc12)C1CC1,1.5
11,CS(=O)(=O)CCNCc1ccc(-c2ccc3ncnc(Nc4ccc(OCc5cccc(F)c5)c(C(F)(F)F)c4)c3c2)o1,0.47
12,CCn1c(-c2nonc2N)nc2c(C#CC(C)(C)O)nc(CN3CCCC3)cc21,0.37
13,CCn1c(-c2nonc2N)nc2c(N3CCCC3)nccc21,-0.66
14,CCc1cccc(NC(=O)Nc2ccc(Oc3ccc4nc(NC(=O)OC)[nH]c4c3)cc2)c1,1.07
15,O=C1Nc2ccc(C(=O)c3ccco3)cc2C1=Cc1cc(Cl)c(O)c(Cl)c1,2.07
16,CS(=O)(=O)CCNCc1nc(-c2ccc3ncnc(Nc4ccc(F)c(Cl)c4)c3c2)cs1,0.34
17,Fc1cccc(COc2ccc(Nc3ncnc4cc(-c5ccc[nH]5)sc34)cc2Cl)c1,1.26

# Reference: ChEMBL document CHEMBL1961873, “Compounds: GSK PKIS; Assays: Nanosyn kinase panel” (2012)
